# According to PubChem BioAssay (NCATS):
# Inconclusive results are not listed. Active and inactive are the calls of the source. The call rests on the fitted dose curve; in most records, active means well fitted curve in the direction sought with a large enough effect; inconclusive means small, poorly fitted or top-dose-only effect, or another doubt; inactive means no such curve, though single readings can be large; an effect the other way counts as inactive or inconclusive.
# Experiments:
# [1] = qHTS of pediatric cancer cell lines to identify multiple opportunities for drug repurposing: Primary screen for NB-EBc1 cells (AID 1347095); further: potency means the concentration at half of the fitted maximal effect
# How it was run: (§1)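 Luminescence from CellTiter-Glo served as readout of metabolically active cells after 48 h compound exposure. Titrations: MIPE 11-point, from 0.78 nM; NPC 8-point, from 0.59 nM (final). Concentration-response curves came straight from the primary screen.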
# [2] = qHTS of pediatric cancer cell lines to identify multiple opportunities for drug repurposing: Primary screen for Saos-2 cells (AID 1347097); further: nearly all actives have a fitted effect of over 40% in size; further: potency means the concentration at half of the fitted maximal effect
# How it was run: as §1
# [3] = qHTS of pediatric cancer cell lines to identify multiple opportunities for drug repurposing: Primary screen for SK-N-SH cells (AID 1347098); further: nearly all actives have a fitted effect of over 65% in size; further: potency means the concentration at half of the fitted maximal effect
# How it was run: (§2)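 Cells (500-1,000/well) rested 5 h, then received compounds for 48 h; metabolically active cells were measured by CellTiter-Glo luminescence. Final concentrations spanned up to 46 µM (MIPE, 11-point) or 0.59 nM-46 µM (NPC, 8-point) in primary screens, 11-point in follow-ups.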
# [4] = qHTS of pediatric cancer cell lines to identify multiple opportunities for drug repurposing: Primary screen for NB1643 cells (AID 1347099); further: nearly all actives have a fitted effect of over 50% in size; further: potency means the concentration at half of the fitted maximal effect
# How it was run: as §1
# [5] = qHTS of pediatric cancer cell lines to identify multiple opportunities for drug repurposing: Primary screen for LAN-5 cells (AID 1347100); further: potency means the concentration at half of the fitted maximal effect
# How it was run: (§3)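 Viability after 48 h compound treatment at 37C, 500-1,000 cells/well, read as ATP luminescence with CellTiter-Glo. Primary screens used 11-point (MIPE, 0.78 nM-46 µM) or 8-point (NPC, 0.59 nM-46 µM) final concentrations; follow-up screens used 11-point dilutions.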
# [6] = qHTS of pediatric cancer cell lines to identify multiple opportunities for drug repurposing: Primary screen for BT-12 cells (AID 1347101); further: nearly all actives have a fitted effect of over 25% in size; further: potency means the concentration at half of the fitted maximal effect
# How it was run: as §2
# [7] = qHTS of pediatric cancer cell lines to identify multiple opportunities for drug repurposing: Primary screen for Rh18 cells (AID 1347102); further: nearly all actives have a fitted effect of over 65% in size; further: potency means the concentration at half of the fitted maximal effect
# How it was run: as §3
# [8] = qHTS of pediatric cancer cell lines to identify multiple opportunities for drug repurposing: Primary screen for OHS-50 cells (AID 1347103); further: nearly all actives have a fitted effect of over 40% in size; further: potency means the concentration at half of the fitted maximal effect
# How it was run: as §2
# [9] = qHTS of pediatric cancer cell lines to identify multiple opportunities for drug repurposing: Primary screen for RD cells (AID 1347104); further: nearly all actives have a fitted effect of over 55% in size; further: potency means the concentration at half of the fitted maximal effect
# How it was run: as §1
# [10] = qHTS of pediatric cancer cell lines to identify multiple opportunities for drug repurposing: Primary screen for U-2 OS cells (AID 1347096); further: nearly all actives have a fitted effect of over 50% in size
# How it was run: as §3
SMILES,Potency [1],Potency [2],Potency [3],Potency [4],Potency [5],Potency [6],Potency [7],Potency [8],Potency [9],Potency [10]
CC(=O)N[C@@H]1[C@H](O[C@@H]2c3ccc(c(Cl)c3)Oc3cc4cc(c3O[C@H]3O[C@H](CO)[C@@H](O)[C@H](O)[C@H]3NC(=O)CCCCCCCC(C)C)Oc3ccc(cc3Cl)C[C@H]3NC(=O)[C@H](N)c5ccc(O)c(c5)Oc5cc(O)cc(c5)[C@H](NC3=O)C(=O)N[C@H]4C(=O)N[C@H]3C(=O)N[C@@H]2C(=O)N[C@@H](C(=O)O)c2cc(O)cc(O[C@H]4O[C@H](CO)[C@@H](O)[C@H](O)[C@H]4O)c2-c2cc3ccc2O)O[C@H](CO)[C@@H](O)[C@@H]1O,inactive,inactive,inactive,inactive,inactive,inactive,inactive,inactive,inactive,–
CC(C)(C)[N+]([O-])=Cc1ccc(S(=O)(=O)O)cc1S(=O)(=O)O,inactive,inactive,inactive,inactive,inactive,inactive,inactive,inactive,inactive,–
CCCCCCCCc1ccc(CCC(N)(CO)CO)cc1,16.6 µM (active),18.7 µM (active),34.1 µM (active),18.7 µM (active),26.4 µM (active),21.7 µM (active),16.6 µM (active),15.3 µM (active),8.33 µM (active),–
O=C(C=Cc1ccc(CN(CCO)CCc2c[nH]c3ccccc23)cc1)NO,0.148 µM (active),0.372 µM (active),0.541 µM (active),0.166 µM (active),0.0935 µM (active),0.611 µM (active),0.105 µM (active),0.243 µM (active),0.372 µM (active),–
Cc1nc(NC(=O)N2CCC[C@@H]2C(N)=O)sc1-c1ccnc(C(C)(C)C(F)(F)F)c1,1.48 µM (active),–,–,9.35 µM (active),5.9 µM (active),–,3.72 µM (active),0.485 µM (active),0.372 µM (active),inactive
COc1ccc(C=Cc2cc(OC)c(OC)c(OC)c2)cc1NC(=O)[C@H](N)CO,0.001 µM (active),0.0105 µM (active),inactive,–,0.0132 µM (active),0.0086 µM (active),inactive,0.0137 µM (active),0.0066 µM (active),–
COc1cccc2c1C(=O)c1c(O)c3c(c(O)c1C2=O)C[C@@](O)(C(=O)CO)C[C@@H]3O[C@H]1C[C@H](N)[C@@H](O)[C@H](C)O1,0.118 µM (active),2.35 µM (active),–,0.662 µM (active),0.118 µM (active),0.685 µM (active),0.469 µM (active),0.611 µM (active),0.935 µM (active),–
CC[C@]12C=CCN3CC[C@@]4(c5cc([C@@]6(C(=O)OC)C[C@H]7C[C@@H](C(C)(F)F)CN(Cc8c6[nH]c6ccccc86)C7)c(OC)cc5N(C)[C@H]4[C@@](O)(C(=O)OC)[C@H]1OC(C)=O)[C@@H]32,0.0118 µM (active),0.0083 µM (active),–,0.132 µM (active),0.0053 µM (active),0.0343 µM (active),–,0.0193 µM (active),0.0059 µM (active),–
O=C(NCc1ccccc1)[C@H](Cc1ccccc1)NC(=O)[C@@H]1O[C@@H]1C(=O)NCCc1ccc(O)cc1,inactive,23.5 µM (active),21.5 µM (active),–,inactive,inactive,–,–,–,–
COc1cccc2c1C(=O)c1c(O)c3c(c(O)c1C2=O)C[C@@](O)(C(=O)CO)C[C@H]3O[C@H]1C[C@H](N)[C@H](O)[C@H](C)O1,0.0469 µM (active),1.32 µM (active),0.242 µM (active),0.526 µM (active),–,0.485 µM (active),0.662 µM (active),0.611 µM (active),0.833 µM (active),–
c1ccc(CNc2nc(NCc3ccccc3)c3ccccc3n2)cc1,23.5 µM (active),18.7 µM (active),6.81 µM (active),18.7 µM (active),20.9 µM (active),24.3 µM (active),–,30.6 µM (active),16.6 µM (active),–
Cc1noc(-c2ccc(CSCCC(=O)O)cc2)c1NC(=O)OC(C)c1ccccc1Cl (centres undefined),inactive,inactive,inactive,–,inactive,inactive,inactive,inactive,inactive,–
COc1cc(C=CC(=O)CC(=O)C=Cc2ccc(O)c(OC)c2)ccc1O,38.2 µM (active),30.3 µM (active),–,12.1 µM (active),9.59 µM (active),44.4 µM (active),38.2 µM (active),39.5 µM (active),–,–
NC(=NCCCCCCN=C(N)N=C(N)Nc1ccc(Cl)cc1)N=C(N)Nc1ccc(Cl)cc1,26.4 µM (active),18.7 µM (active),21.5 µM (active),–,–,13.7 µM (active),20.9 µM (active),–,11.8 µM (active),–
CCOC(=O)N1CCN([N+]([O-])=NOc2ccc([N+](=O)[O-])cc2[N+](=O)[O-])CC1,5.26 µM (active),18.7 µM (active),27.1 µM (active),–,11.8 µM (active),–,–,13.7 µM (active),18.7 µM (active),–
COc1cc(OC)c(C=CS(=O)(=O)Cc2ccc(OC)c(NCC(=O)O)c2)c(OC)c1,0.187 µM (active),0.059 µM (active),7.64 µM (active),0.0372 µM (active),0.148 µM (active),–,inactive,0.172 µM (active),–,–
C#Cc1cccc(Nc2ncnc3cc(OCCOC)c(OCCO)cc23)c1,5.26 µM (active),5.9 µM (active),3.83 µM (active),1.87 µM (active),0.264 µM (active),13.7 µM (active),–,3.85 µM (active),1.66 µM (active),–
CN(C)c1ccc2cc(C(=O)N[C@@H](CCCN=C(N)CCl)C(=O)NCc3ccccc3)ccc2c1,23.5 µM (active),14.8 µM (active),–,14.8 µM (active),1.05 µM (active),24.3 µM (active),20.9 µM (active),4.85 µM (active),13.2 µM (active),–
Cn1cc(C2=C(c3c4n(c5ccccc35)CCC(CN)C4)C(=O)NC2=O)c2ccccc21 (centres undefined),18.7 µM (active),18.7 µM (active),24.1 µM (active),26.4 µM (active),26.4 µM (active),27.3 µM (active),–,24.3 µM (active),29.6 µM (active),–
Oc1cc(-c2nc(-c3ccccc3)[nH]c2-c2ccncc2)ccc1Cl,3.72 µM (active),11.8 µM (active),19.2 µM (active),–,16.6 µM (active),6.11 µM (active),13.2 µM (active),24.3 µM (active),2.09 µM (active),–
C=C[C@@H]1CN2CCC1C[C@H]2[C@H](O)c1ccnc2ccc(OC)cc12 (some centres undefined),inactive,inactive,inactive,–,inactive,inactive,inactive,–,inactive,–
FC(F)(F)c1ccc(Nc2nc3ccc(Oc4ccnc(-c5ncc(C(F)(F)F)[nH]5)c4)cc3[nH]2)cc1,20.9 µM (active),7.43 µM (active),5.41 µM (active),–,–,–,inactive,24.3 µM (active),18.7 µM (active),–
O=C1NC(=O)[C@@H](c2cn3c4c(cccc24)CCC3)[C@H]1c1c[nH]c2ccccc12,0.0469 µM (active),0.148 µM (active),inactive,–,0.332 µM (active),2.17 µM (active),inactive,0.863 µM (active),0.235 µM (active),–
